# Compound activity deposited in PubChem BioAssay by ICCB-Longwood Screening Facility, Harvard Medical School.
# Mtb MbtI inh = blocks the Mycobacterium tuberculosis siderophore enzyme MbtI | 0.89% of 100,000 active | purified MbtI enzyme, fluorescence intensity read-out | inhibition, % (test concentration not listed) | P9WFX0; in the data active = inhibition mostly above about 56%, no sharp cut-off; inactive = mostly below about 77%
# PV pol inh = inhibitors of poliovirus RNA polymerase binding and polymerization. 0.66% of 150,000 active. AID 588519. P03300. % elongation, % (compound at 16.7 µg/mL). poliovirus polymerase elongation, fluorescence polarization; active compounds read low; in the data active = % elongation below about 90%
# AID504770 = growth inhibitors of E. coli YBA685 in a screen for V. cholerae RctB (chromosome II replication) inhibitors | E. coli YBA685 rctB-dependent plasmid, OD600 growth, 3 h; active compounds read low | z-score (no concentration beside the values) | 0.27% of 130,000 active; in the data active = z-score below about -2, passing the limit was not always enough
# MenB inh = inhibitors of Mycobacterium tuberculosis MenB enzyme | P9WNP5 | MenB enzyme assay, absorbance read-out | inhibition, % (test concentration not listed) | 0.43% of 100,000 active | AID 540299; in the data active = inhibition above about 21%, passing the limit was not always enough
# Target sequence (P9WNP5 whole entry, looked up): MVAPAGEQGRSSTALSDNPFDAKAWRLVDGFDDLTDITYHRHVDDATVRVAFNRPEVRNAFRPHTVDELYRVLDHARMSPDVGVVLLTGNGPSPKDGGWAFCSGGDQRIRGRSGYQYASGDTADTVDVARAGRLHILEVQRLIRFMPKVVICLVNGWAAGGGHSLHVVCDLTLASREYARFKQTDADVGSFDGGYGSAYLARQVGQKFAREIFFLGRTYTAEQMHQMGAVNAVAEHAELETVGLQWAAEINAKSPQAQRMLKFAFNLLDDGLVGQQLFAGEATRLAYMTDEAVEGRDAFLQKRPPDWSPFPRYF
# Numbers without * were called inactive; i = inactive; . = not tested or not shown; ! = not confirmed by another sample. Shown are actives, neighbours in structure and some others; about 1.5% of the full set was active somewhere.
SMILES,Mtb MbtI inh,PV pol inh,AID504770,MenB inh
Cc1ccc(NC(=O)Nc2ccc(C(F)(F)F)cc2)cc1NS(C)(=O)=O,4,101,-0.35,9
Nc1ccc2c(c1)C(=O)N(CC1CCCO1)C2=O (stereo not given),-37,98,-0.7,-54
CC1Cc2cc(S(N)(=O)=O)ccc2N1Cc1cc2c(cc1Br)OCCO2 (stereo not given),5,97,-0.1,-24
NC(=O)C1CCN(CC(O)Cc2ccc3c(c2)OCO3)CC1 (stereo not given),.,.,-0.65,.
c1ccc(-c2nn3c(C4COc5ccccc5O4)nnc3s2)nc1 (stereo not given),57*,92,-0.9,-35
COc1ccc(C2CCCCCN2C(=O)c2nn(C)c(=O)c3ccccc23)cc1 (stereo not given),3,95,0.05,2
Oc1c(/C=N/n2cnnc2)sc2ccccc12,71*,100,-0.15,i
CCN(CC)CCNc1nc2c(c(=O)n(C)c(=O)n2C)n1CCc1ccccc1,19,103,2.2,23*
CC(C)=NNc1nc(Cl)c(C#N)c(Cl)c1Cl,61*,101,-0.6,-3
Cc1nc(-c2cccnc2)[nH]c(=O)c1CC1CC1,.,.,-3*,.
Brc1ccc(C2=Nn3c(Cn4nnc5ccccc54)nnc3SC2)cc1,68*,69*,0.25,-5
COc1ccc(/C=C2\SC(=NC3CCCC3)NC2=O)cc1,13,97,0.7,-108
Cc1ccc(CCNC(=O)c2cnc3c(-c4ccc(F)cc4)c(C)nn3c2C)cc1,.,76*,.,.
O=C1C=CC(=O)N1c1ccccc1,99*,102,-7*,-3
NC(=O)c1cc(S(=O)(=O)NCc2ccccc2)cs1,.,-12*,.,.
Nc1c(C(=O)NC2CCCCC2)sc(=S)n1-c1ccccc1,56*,97,0.35,9
CCNc1nc(NCC)nc(N(C)N)n1,-17,101,-0.35,32*
CCCCn1c(SCC(=O)NC(=O)NC2CCCC2)nc2ccccc2c1=O,-6,94,0.7,-38
O=C(CSC1=NC2CCCCC2N1)N1CCOCC1 (stereo not given),1,100,-0.45,-1
COCCN1C(=O)C=CC1=O,62*,100,-3.5*,.
O=C(O)Cc1c(-c2ccc(Cl)cc2)nc2ccccc2c1C(=O)O,.,.,-0.6,.
CSc1ccc(-c2nc3ccccc3c(=O)[nH]2)cc1,-7,98,-0.9,0
Cc1ccc(CNC(=O)Cc2ccc(-n3c(=O)c4sccc4n(Cc4ccccc4)c3=O)cc2)cc1,-4,99,2,-27
ONC=NCc1ccccc1OC(F)(F)F,7,100,-0.5,34*
COc1ccccc1-n1c(SCc2ccc(F)cc2)nc2c(c1=O)SCC2,.,.,0.95,.
SMILES,Mtb MbtI inh,PV pol inh,AID504770,MenB inh
Cc1[nH]c2ccccc2c1C(c1cccs1)N1CCCC1 (stereo not given),.,.,-1.9,.
COc1ccccc1Nc1nnc(SCc2ncc(-c3ccccc3)o2)s1,6,102,-0.5,-29
O=C(CC12CC3CC(CC(C3)C1)C2)NCC(=O)OCc1nnc(-c2ccc(Br)cc2)o1,-9,106,-0.55,-18
FC(F)(F)c1cc(-c2ccc3c(c2)OCO3)nc(=S)[nH]1,-143,102,1.4,34*
CCOC(=O)c1c(-c2ccc(C)cc2)csc1NC(=O)c1cc(=O)c2cc(C)ccc2o1,.,61*,.,.
O=S(=O)(c1cccc(-c2nn3c(-c4ccncc4)nnc3s2)c1)N1CCCCC1,91,85*,0,0
C=CCn1c(=NC(=O)c2ccc(F)cc2)sc2cc(C(=O)OC)ccc21,.,.,0.05,.
O=C(Nc1sc2c(c1C(=O)O)CCCC2)c1ccc(Br)cc1,.,85*,-1.4,-20
CC1CN(C)CC(C)C1(O)c1ccccc1 (stereo not given),.,109,0.3,-2
CNC(=O)c1ccc(CN2CCc3ccccc3C2)cc1,0,102,-0.35,27*
O=C(NCCSc1ccc(Cl)cc1)Nc1ccccc1,-6,100,-4.5*,3
c1ccc2nc(Sc3ncn[nH]3)c(Sc3ncn[nH]3)nc2c1,.,85*,0.35,-16
CC(C)(C)C(=O)Nc1cc(C(F)(F)F)cc(C(F)(F)F)c1,.,.,-0.55,.
Cc1ccc(C(=O)C(C)OC(=O)C2=COCCO2)cc1C (stereo not given),1,90*,0.3,1
COc1ccccc1CC1(C)NC(=O)NC1=O (stereo not given),-11,105,0,2
O=C(NCC(=O)c1cccs1)NC1CCCC1,1,100,-0.15,0
S=c1[nH]nc(CNc2cccc(Cl)c2)o1,84*,100,-1.5,-26
CCOC(=O)c1c(-c2ccc(Cl)cc2)nn2c1NCN(Cc1cccc(OC)c1)C2,-2,100,1.4,8
Cc1ccc(C(=O)CC(C(=O)O)N2CCN(C)CC2)cc1 (stereo not given),.,104,-1.3,31*
O=c1[nH]c(SCc2ccccc2)nc2c1CCCC2,.,111,.,.
COc1cccc2c1CC/C(=C\c1ccc(N(C)C)cc1)C2=O,3,74,0.9,-2
CN(C)CCNCc1ccc(-c2ccccc2)o1,13,102,-0.5,61*
O=C(c1ccc(S(=O)(=O)NCc2ccco2)cc1)N1CCc2ccccc21,-15,106,-0.2,-9
COc1cccc(C=C2C(=O)N(C)C(=S)N(C)C2=O)c1OC,93*,95,0.75,-76
Cc1nc(N)nc(Sc2ccc(Cl)cc2)c1Cl,.,.,1.7,.
SMILES,Mtb MbtI inh,PV pol inh,AID504770,MenB inh
CN1C(=O)S/C(=C/c2ccc(-c3ccc(C(=O)O)c(Cl)c3)o2)C1=O,-30,100,-0.7,-48
O=C(Nc1nccs1)C1CCN(S(=O)(=O)c2cccnc2)CC1,.,.,-0.75,.
COC(=O)c1c(NC(=O)CCCOc2ccc(C)cc2)sc2c1C(C(=O)OC)CC2 (stereo not given),.,71*,.,.
O=C1Cc2ccccc2C(=O)N1c1cccc(Cl)c1,0,78*,-1.2,-35
O=C(Sc1nc2ccccc2o1)c1ccccc1,95*,100,-1.4,-50
CC(O)CN(CC(C)O)CC1CC=CCC1 (stereo not given),-21,101,-0.65,-28
Cc1cc(C)cc(OC(=O)c2cccnc2)c1,7,99,1.2,0
O=C(NCCc1ccccc1)c1sc(=S)n2c1[nH]c(=O)c1ccccc12,67,95,0,-5
CCOC(=O)C(Sc1nc2c(c(=O)[nH]1)CCCC2)c1ccccc1 (stereo not given),74*,.,-0.35,-10
O=C(Oc1ccc(-c2nnco2)cc1)c1ccccc1F,-10,104,-0.65,-25
Cc1ccccc1-c1nnc2s/c(=C\c3ccccc3)c(=O)n12,7,101,0.9,-1
COc1ccccc1NS(=O)(=O)c1ccc2oc(SCc3cn4c(C)cc(C)nc4n3)nc2c1,-27,100,0.1,-12
CCCn1c(SCC(=O)N2CCCC2)nnc1C(C)C,-13,101,-3.1*,-16
CC1CCc2c(sc3nc(C(C)C)n4c(SCC(=O)NCc5ccco5)nnc4c23)C1 (stereo not given),5,103,0.75,27*
O=C(CC(C(=O)O)c1cccc(Cl)c1)c1ccccc1 (stereo not given),.,.,0.2,.
Cc1ccc(S(=O)(=O)N2CCCCC2C(=O)NC(C)c2ccc3c(c2)OCCO3)cc1 (stereo not given),-13,101,-2.1*,-28
CCOC(=O)c1cccc(NC(=O)Cc2ccc(NC(=O)N3CCCCc4ccccc43)cc2)c1,.,21*,.,.
